What all share (details): mRNA level, 48 h; actives raise or lower the signal
Read-out in experiment [1]: Bcl-2 (BAD) gene, BAD (gene 572)
Description: LTEA_HepaRG_BAD: Life Technologies and Expression Analysis (LTEA) Assay for Bcl-2 (BAD) gene using HepaRG (AID 2283469). A digest of the protocol: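 Activity values reflect up- or down-regulation of BAD mRNA in human HepaRG hepatic cells treated 48 h in serum-free medium, with eight-point half-log dosing capped at 100 uM and 0.5% DMSO vehicle.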

Read-out in experiment [2]: Bcl-2 (BAX) gene, BAX (gene 581)
Briefly: LTEA_HepaRG_BAX: Life Technologies and Expression Analysis (LTEA) Assay for Bcl-2 (BAX) gene using HepaRG (AID 2283470). A digest of the protocol: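 Cells were thawed, plated for 48 h, moved to serum-free induction medium and dosed for 48 h (highest concentration 100 uM, half-log steps, 0.5% DMSO). Total RNA was then analysed for BAX expression by qRT-PCR.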

Read-out in experiment [3]: adenosine kinase (ADK) gene, ADK (gene 132)
Description: LTEA_HepaRG_ADK: Life Technologies and Expression Analysis (LTEA) Assay for adenosine kinase (ADK) gene using HepaRG (AID 2283471). A digest of the protocol:
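ADK expression quantified by qRT-PCR, normalised to three housekeeping genes, after 48 h exposure of HepaRG cells to eight concentrations (top 100 uM, half-log steps, duplicate, 0.5% DMSO). Up- or down-regulation fitted relative to vehicle.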

Read-out in experiment [4]: Alpha-fetoprotein (AFP) gene, AFP (gene 174)
Briefly: LTEA_HepaRG_AFP: Life Technologies and Expression Analysis (LTEA) Assay for Alpha-fetoprotein (AFP) gene using HepaRG (AID 2283472). A digest of the protocol: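 Chemicals were tested on differentiated HepaRG cells for 48 hours at eight concentrations up to 100 uM, with 0.5% DMSO as vehicle. AFP expression was then quantified by qRT-PCR and analyzed for gain or loss relative to DMSO.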

Read-out in experiment [5]: Apolipoprotein A-V (APOA5) gene, APOA5 (gene 116519)
Description: LTEA_HepaRG_APOA5: Life Technologies and Expression Analysis (LTEA) Assay for Apolipoprotein A-V (APOA5) gene using HepaRG (AID 2283474). Summed up: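 HepaRG, 48 h chemical exposure in serum-free induction medium, 8-pt half-log series (top 100 uM), 0.5% DMSO vehicle, duplicates. Readout: APOA5 mRNA by qRT-PCR, housekeeping-normalized; bidirectional fit vs DMSO baseline.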

Read-out in experiment [6]: Apoptosis regulator Bcl-2 (Homo sapiens) (UniProt P10415)
Briefly: LTEA_HepaRG_BCL2: Life Technologies and Expression Analysis (LTEA) Assay for Bcl-2 gene using HepaRG (AID 2283475). Summed up:
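Plated human HepaRG cells are exposed to test chemicals for 48 h across eight concentrations from 100 uM downward in half-log steps (0.5% DMSO). BCL2 expression is then measured by qRT-PCR with housekeeping normalisation and fitted bidirectionally against vehicle.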

Read-out in experiment [7]: Bcl-2 (BID) gene, BID (gene 637)
Description: LTEA_HepaRG_BID: Life Technologies and Expression Analysis (LTEA) Assay for Bcl-2 (BID) gene using HepaRG (AID 2283476). Summed up:
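Cells are plated, cultured 48 h, switched to serum-free induction medium, then dosed 48 h (100 uM top, half-log steps, 0.5% DMSO). RNA is isolated and BID expression read by qRT-PCR.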

Read-out in experiment [8]: Caspase-3 (Homo sapiens) (UniProt P42574)
Description: LTEA_HepaRG_CASP3: Life Technologies and Expression Analysis (LTEA) Assay for cysteine-aspartic acid protease (CASP3) using HepaRG (AID 2283477). A digest of the protocol: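 HepaRG, 48 h exposure, 8 conc. (top 100 uM, half-log steps, duplicate), 0.5% DMSO vehicle; qRT-PCR of CASP3 transcript, housekeeping-normalised (ACTB/GAPDH/POLR2A); bidirectional curve fit vs DMSO baseline.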

Read-out in experiment [9]: Cytochrome P450 (CYP24A1), CYP24A1 (gene 1591)
Description: LTEA_HepaRG_CYP24A1: Life Technologies and Expression Analysis (LTEA) Assay for Cytochrome P450 (CYP24A1) using HepaRG (AID 2283478). A digest of the protocol:
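qRT-PCR read-out: CYP24A1 transcript levels normalized to three housekeeping genes, bidirectional curve fits against 0.5% DMSO baseline. Human HepaRG cells treated 48 h with chemicals at eight concentrations from 100 uM in half-log steps.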

Read-out in experiment [10]: Cytochrome P450 (CYP1A2), CYP1A2 (gene 1544)
Description: LTEA_HepaRG_CYP1A2: Life Technologies and Expression Analysis (LTEA) Assay for Cytochrome P450 (CYP1A2) using HepaRG (AID 2283479). Summed up: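 HepaRG, 48 h exposure, top 100 uM, half-log 8-pt, 0.5% DMSO vehicle, duplicates. Readout: TaqMan qRT-PCR of CYP1A2 mRNA, housekeeping-normalized (ACTB/GAPDH/POLR2A). Gain/loss fit relative to DMSO baseline.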

Read-out in experiment [11]: Cytochrome P450 2C19 (Homo sapiens) (UniProt P33261)
Briefly: LTEA_HepaRG_CYP2C19: Life Technologies and Expression Analysis (LTEA) Assay for CYP2C19 using HepaRG (AID 2283482). A digest of the protocol:
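HepaRG, 48 h chemical exposure, 8-pt half-log series from 100 uM in 0.5% DMSO, duplicates. Readout: CYP2C19 mRNA by TaqMan qRT-PCR, housekeeping-normalized. Bidirectional fit vs DMSO baseline; phenobarbital 1mM as induction control.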

Read-out in experiment [12]: CYP2C8 (gene 1558)
Briefly: LTEA_HepaRG_CYP2C8: Life Technologies and Expression Analysis (LTEA) Assay for CYP2C8 using HepaRG (AID 2283483). A digest of the protocol:
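This is a transcriptional endpoint in HepaRG cultures: 48 h exposure, highest concentration 100 uM. CYP2C8 mRNA is quantified by TaqMan qRT-PCR.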

Read-out in experiment [13]: CYP2E1 (gene 1571)
Description: LTEA_HepaRG_CYP2E1: Life Technologies and Expression Analysis (LTEA) Assay for CYP2E1 using HepaRG (AID 2283485). A digest of the protocol:
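Readout is qRT-PCR of CYP2E1 mRNA, normalized to three housekeeping genes and fitted bidirectionally against 0.5% DMSO. HepaRG cells were dosed 48 h at eight concentrations, highest 100 uM with half-log dilutions.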

Read-out in experiment [14]: CYP4A11 (gene 1579)
Description: LTEA_HepaRG_CYP4A11: Life Technologies and Expression Analysis (LTEA) Assay for CYP4A11 using HepaRG (AID 2283486). Summed up: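 CYP4A11 transcript levels were quantified by TaqMan qRT-PCR after HepaRG human liver cells were treated for 48 hours with test chemicals (top 100 uM, half-log dilutions, 0.5% DMSO). Gain or loss of signal was fitted relative to DMSO.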

Read-out in experiment [15]: Cytochrome P450 3A4 (Homo sapiens) (UniProt P08684)
Description: LTEA_HepaRG_CYP3A4: Life Technologies and Expression Analysis (LTEA) Assay for CYP3A4 using HepaRG (AID 2283487). Summed up: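 Differentiated HepaRG cells, plated 48 h, then dosed 48 h in serum-free induction medium with 0.5% DMSO, 8 half-log concentrations up to 100 uM, duplicate. CYP3A4 mRNA by qRT-PCR, normalized to ACTB/GAPDH/POLR2A; bidirectional fit versus DMSO.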

Read-out in experiment [16]: DNA damage-inducible transcript 3 (DDIT3), DDIT3 (gene 1649)
Briefly: LTEA_HepaRG_DDIT3: Life Technologies and Expression Analysis (LTEA) Assay for DNA damage-inducible transcript 3 (DDIT3) using HepaRG (AID 2283488). A digest of the protocol: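 Cells are human HepaRG liver cells treated for 48 h with eight half-log concentrations up to 100 uM in 0.5% DMSO. Transcript levels come from qRT-PCR normalized to three housekeeping genes, with activity fitted in both directions relative to vehicle.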

Read-out in experiment [17]: cysteine-aspartic acid protease (CASP8), CASP8 (gene 841)
Description: LTEA_HepaRG_CASP8: Life Technologies and Expression Analysis (LTEA) Assay for cysteine-aspartic acid protease (CASP8) using HepaRG (AID 2283480). A digest of the protocol: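 Concentration-response in duplicate up to 100 uM (half-log steps, 0.5% DMSO) on differentiated HepaRG cultures for 48 h. Expression change of CASP8 mRNA is determined by TaqMan qRT-PCR with housekeeping-gene normalization.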

Read-out in experiment [18]: Cytochrome P450 (CYP2B6), CYP2B6 (gene 1555)
Briefly: LTEA_HepaRG_CYP2B6: Life Technologies and Expression Analysis (LTEA) Assay for Cytochrome P450 (CYP2B6) using HepaRG (AID 2283481). A digest of the protocol:
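Read-out is CYP2B6 mRNA by TaqMan qRT-PCR, normalized to three housekeeping genes and fitted bidirectionally against 0.5% DMSO baseline. Human HepaRG cells received test chemicals for 48 h, top concentration 100 uM, half-log dilutions.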

Read-out in experiment [19]: CYP2C9 (gene 1559)
Briefly: LTEA_HepaRG_CYP2C9: Life Technologies and Expression Analysis (LTEA) Assay for CYP2C9 using HepaRG (AID 2283484). Summed up:
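Eight-point concentration-response (highest 100 uM, half-log dilutions) in HepaRG cells for 48 h; CYP2C9 expression by qRT-PCR normalized to ACTB, GAPDH, POLR2A. Bidirectional fit, DMSO baseline.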

Consider four compounds from PubChem BioAssay (EPA / NIEHS).

Each structure is given as a SMILES string. Active and inactive are the calls of the source. Rule for the calls: active = hit-call score of the fitted dose curve at least 0.9, where 1 is the maximum; inactive = score below 0.9.

Cytochrome P450 2C19 (Homo sapiens), sequence (P33261 whole entry, looked up): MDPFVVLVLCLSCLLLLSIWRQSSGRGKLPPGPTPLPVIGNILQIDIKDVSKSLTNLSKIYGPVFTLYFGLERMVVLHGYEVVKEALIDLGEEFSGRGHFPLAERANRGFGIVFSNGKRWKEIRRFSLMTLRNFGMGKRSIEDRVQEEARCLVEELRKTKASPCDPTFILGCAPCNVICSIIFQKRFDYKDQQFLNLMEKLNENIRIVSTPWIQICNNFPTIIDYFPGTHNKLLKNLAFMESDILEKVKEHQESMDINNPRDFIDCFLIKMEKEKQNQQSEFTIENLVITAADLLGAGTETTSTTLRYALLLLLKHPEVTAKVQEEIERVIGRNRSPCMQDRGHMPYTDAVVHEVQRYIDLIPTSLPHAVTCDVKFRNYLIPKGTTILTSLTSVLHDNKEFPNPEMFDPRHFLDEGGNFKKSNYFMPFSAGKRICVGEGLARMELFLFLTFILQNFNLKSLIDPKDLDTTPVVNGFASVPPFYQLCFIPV
Cytochrome P450 3A4 (Homo sapiens), sequence (P08684 whole entry, looked up): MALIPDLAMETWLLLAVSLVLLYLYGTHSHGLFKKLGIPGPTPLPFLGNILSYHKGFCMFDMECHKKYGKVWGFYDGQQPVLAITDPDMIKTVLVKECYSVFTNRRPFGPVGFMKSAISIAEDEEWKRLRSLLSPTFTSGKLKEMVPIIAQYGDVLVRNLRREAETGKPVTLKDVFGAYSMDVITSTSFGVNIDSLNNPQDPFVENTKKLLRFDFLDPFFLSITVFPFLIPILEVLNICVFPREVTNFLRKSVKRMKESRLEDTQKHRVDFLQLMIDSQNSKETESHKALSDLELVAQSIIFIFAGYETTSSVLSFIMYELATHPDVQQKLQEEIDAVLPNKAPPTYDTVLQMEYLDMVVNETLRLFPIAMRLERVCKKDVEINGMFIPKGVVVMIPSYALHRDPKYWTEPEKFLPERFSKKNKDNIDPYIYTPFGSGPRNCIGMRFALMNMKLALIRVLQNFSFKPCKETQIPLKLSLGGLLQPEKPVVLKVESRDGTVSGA
Apoptosis regulator Bcl-2 (Homo sapiens), sequence (P10415 whole entry, looked up): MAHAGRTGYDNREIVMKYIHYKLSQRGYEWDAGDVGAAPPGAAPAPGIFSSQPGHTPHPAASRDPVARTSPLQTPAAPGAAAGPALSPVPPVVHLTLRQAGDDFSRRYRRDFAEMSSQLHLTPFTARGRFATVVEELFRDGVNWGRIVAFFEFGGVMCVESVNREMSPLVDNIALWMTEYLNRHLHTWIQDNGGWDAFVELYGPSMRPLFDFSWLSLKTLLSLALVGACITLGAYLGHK
Caspase-3 (Homo sapiens), sequence (P42574 whole entry, looked up): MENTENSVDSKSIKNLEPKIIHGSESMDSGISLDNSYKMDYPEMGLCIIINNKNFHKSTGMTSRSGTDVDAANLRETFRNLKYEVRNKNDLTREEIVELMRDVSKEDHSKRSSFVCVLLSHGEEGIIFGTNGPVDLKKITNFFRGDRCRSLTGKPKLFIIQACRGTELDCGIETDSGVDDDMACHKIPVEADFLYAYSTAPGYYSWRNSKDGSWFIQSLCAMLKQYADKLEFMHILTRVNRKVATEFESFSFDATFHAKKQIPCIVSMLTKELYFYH

On to `CCCCCC(=O)O`, for which the call in [1], in [2], in experiment [3], in experiment [4], in experiment [5] and in experiment [6] was inactive. Further, the outcome in experiment [7], in experiment [8], in experiment [9], in experiment [11], in experiment [12] and in [13] was inactive. The call in [14], in experiment [15] and in experiment [16] was inactive. In addition, the AC50 in experiment [10] is 63.7 µM (active).
In the case of `CC(C)(C)c1cc(O)c(C(C)(C)C)cc1O`, the outcome in [1], in experiment [2], in experiment [5] and in experiment [6] was inactive. Moreover, the AC50 was 76.7 µM (active) in [3]; 77.7 µM (active) in experiment [4]; 84.3 µM (active) in [7]; 79.4 µM (active) in experiment [8]; 81.1 µM (active) in experiment [17]; 50 µM (active) in [16].
In the case of `CC=Cc1ccc(O)c(OC)c1`, the result in [1], in experiment [2], in experiment [3], in experiment [4], in experiment [5] and in [6] was inactive. In addition, the outcome in experiment [7], in [8], in experiment [9], in experiment [10], in [18] and in [11] was inactive. Moreover, the call in [12], in [19], in [13], in experiment [14], in [15] and in experiment [16] was inactive.
Consider `Cc1cc(=O)[nH]c(=S)[nH]1`, for which the outcome in experiment [1], in experiment [2], in [3], in experiment [4], in [5] and in experiment [6] was inactive. The compound was called inactive in experiment [7], in [8], in experiment [9], in experiment [18], in experiment [11] and in experiment [12]. Also, the call in experiment [19], in experiment [13], in experiment [14], in experiment [15] and in [16] was inactive. Further, in experiment [10], the AC50 was 50 µM (active).

Broadly, the AC50 is the concentration at which the activity in the assay is half-maximal.
